Bioassay records: PubChem BioAssay, several laboratories
esBAF inh: blocks esBAF chromatin remodeling in mouse ES cells | 350,000 tested, 2% active | reporter increase, % at 12.5 µM | Bmi1-luciferase knock-in reporter, 24 h; 100% = twice the neutral-well signal; in the data active = activation above about 40%; inconclusive = no clear call, values can overlap the other calls;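 note: a rise in the Bmi1 reporter signal indicates esBAF inhibition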
CDK5 p35 inh: inhibitors of human CDK5/p35 kinase; Recombinant CDK5/p35, ADP-Glo luminescence, 60 min; inhibition, % at 10 µM; 330,000 tested, 0.01% active; AID 488839;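 active = highest replicate inhibition of at least 50% and at least 75% of replicates reaching 50%; inconclusive = only one of the two criteria met; inactive = both criteria failed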
Rtt109 Vps75: blocks Candida albicans Rtt109/Vps75 acetyltransferase activity; 330,000 tested, 0.16% active; purified Rtt109/Vps75, ThioGlo CoA-SH fluorescence, 4 h; inhibition, % at 34.9 µM; Q5AAJ8; AID 540336;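 active = inhibition of at least 50% in every replicate; inconclusive = best replicate reaches 50% inhibition but some replicates fall short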
Target sequence (Q5AAJ8 whole entry, looked up): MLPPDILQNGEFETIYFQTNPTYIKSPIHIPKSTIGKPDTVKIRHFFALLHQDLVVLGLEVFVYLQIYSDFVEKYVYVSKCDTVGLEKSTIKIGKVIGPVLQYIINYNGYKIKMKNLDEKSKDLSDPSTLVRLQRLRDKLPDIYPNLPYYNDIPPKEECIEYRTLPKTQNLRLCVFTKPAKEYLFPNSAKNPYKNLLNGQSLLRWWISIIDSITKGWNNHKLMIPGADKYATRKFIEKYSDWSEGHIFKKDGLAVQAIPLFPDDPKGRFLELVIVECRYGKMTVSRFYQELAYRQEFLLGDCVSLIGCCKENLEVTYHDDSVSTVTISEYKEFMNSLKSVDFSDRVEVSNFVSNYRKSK
SMARCA2 act: increases SMARCA2 function in MMTV reporter cells; MG213 cells, MMTV-luciferase reporter, dexamethasone, overnight; activation, % at 9.1 µM; 370,000 tested, 1% active; in the data active = activation above about 7.8%
dFosB activator: enhances mouse delta FosB homodimer DNA binding. 340,000 tested, 0.99% active. P13346. purified delta FosB, TAMRA-CDK5 oligo fluorescence polarization; percent of positive-control signal above neutral wells. activation, % at 25 µM;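 active = mean activation above about 17%, with every replicate also reaching it, limit read from the data, passing the limit was not always enough; inconclusive = only one of the two conditions met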
Target sequence (P13346 whole entry, looked up): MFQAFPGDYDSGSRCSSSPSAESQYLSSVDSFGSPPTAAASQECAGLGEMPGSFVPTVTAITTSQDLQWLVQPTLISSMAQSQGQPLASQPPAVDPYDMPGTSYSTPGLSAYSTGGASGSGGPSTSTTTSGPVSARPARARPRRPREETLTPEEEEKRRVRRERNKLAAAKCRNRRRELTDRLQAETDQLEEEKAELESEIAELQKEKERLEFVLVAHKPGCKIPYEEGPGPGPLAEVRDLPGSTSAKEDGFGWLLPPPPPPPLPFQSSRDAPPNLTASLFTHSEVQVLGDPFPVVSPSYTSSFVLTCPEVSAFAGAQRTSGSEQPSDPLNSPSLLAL
DYRK1A inh: inhibitors of rat Dyrk1A kinase; Q63470; ADP-Glo luminescence, NFATc1 peptide; inhibition, % at 12.5 µM; 310,000 tested, 0.43% active; AID 504441; in the data active = inhibition above about 50%
Ring1 derepress: de-represses Ring1 in mouse ESCs, confirming esBAF inhibition; shares compounds with esBAF inh; mouse ESC E14, Ring1 mRNA RT-qPCR fold change; fold change at 33 µM; 550 tested, under 10 active; AID 743176;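 active = Ring1 gene expression raised more than 2-fold over untreated cells in both replicates at either tested dose; inconclusive = only one replicate above 2-fold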;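 note: Ring1 transcript normalised to actin housekeeping signal by TaqMan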
Fgf4 repress: represses Fgf4 in mouse ESCs, confirming esBAF inhibition; shares compounds with esBAF inh; mouse ESC E14, Fgf4 mRNA qPCR fold change; active compounds read low; Fgf4 expression fold change at 33 µM; 550 tested, 4% active;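 active = Fgf4 expression under 0.8 fold of control in both repeat measurements at one or both tested doses; inconclusive = under 0.8 fold in just a single repeat measurement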;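 note: Fgf4 transcript normalised to actin in duplex TaqMan qPCR; cells exposed to compound for 24 h before lysis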
Bmi1 derepress: esBAF inhibition confirmed by Bmi1 de-repression | shares compounds with esBAF inh | mouse ESE14 ES cells, Bmi1 mRNA qPCR fold; active compounds read high | fold change at 33 µM | 550 tested, under 10 active;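 active = Bmi1 expression fold change above 6 at either tested concentration, seen in replicate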;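 note: higher fold means more Bmi1 de-repression and stronger esBAF inhibition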
A549 tox SP: kills or reduces viability of A549 cells | shares compounds with esBAF inh | A549 cytotoxicity, plate reader | cell viability change % (negative = cytotoxic), % at 25 µM, hits read low | 550 tested, under 10 active; call rule not given here
HepG2 cytotox SP: cytotoxicity in HepG2 cells | shares compounds with esBAF inh | plate reader; active compounds read low | activity change, negative = inhibition, % at 25 µM | 550 tested, 4% active | AID 743189; in the data active = activity change below about -50%
HEK293 cytotox SP: cytotoxicity in HEK293 cells; plate reader; shares compounds with esBAF inh; activity change, negative = inhibition, % at 25 µM, hits read low; 550 tested, 3% active; AID 743190; in the data active = activity change below about -38%, passing the limit was not always enough
Numbers stand for hits; i = inactive; ? = inconclusive; nt = no result shown. Most compounds without a hit are left out; they make up all but 3.2% or so of the library.

SMILES	esBAF inh	CDK5 p35 inh	Rtt109 Vps75	SMARCA2 act	dFosB activator	DYRK1A inh	Ring1 derepress	Fgf4 repress	Bmi1 derepress	A549 tox SP	HepG2 cytotox SP	HEK293 cytotox SP
CC=Cc1ccc2n(c1=O)C[C@@H]1[C@@H](CO)[C@H](C(=O)NCC3CC3)[C@H]2N1CC1CCOCC1 (mixture of isomers)	i	nt	nt	nt	nt	nt	nt	nt	nt	nt	nt	nt
O=S(=O)(c1ccc2ccccc2c1)N1CCN(S(=O)(=O)c2c(F)cccc2F)CC1	80	i	i	i	i	i	i	?	i	i	i	i
O=C(NCc1ccco1)c1sc2cc(Cl)ccc2c1Cl	i	i	i	i	i	i	nt	nt	nt	nt	nt	nt
C[C@H](CO)N1C[C@H](C)[C@@H](CN(C)CC2CCCC2)Oc2cc(C3=CCCCC3)ccc2S1(=O)=O	i	nt	nt	nt	nt	nt	nt	nt	nt	nt	nt	nt
CN(C)c1ccc(-c2ccc3oc(-c4ccsc4)cc(=O)c3c2)cn1	69	i	i	i	i	i	i	i	i	i	i	i
O=c1c2ccccc2oc2ccc(NCCCn3ccnc3)cc12	i	i	i	i	i	i	nt	nt	nt	nt	nt	nt
COc1cccc(CN(C)C(=O)c2ccc(COc3ccc(Cl)cc3)cc2)c1OC	59	i	i	i	i	i	i	i	i	i	i	i
CC(Nc1nc(-c2ccncc2)nc2ccccc12)c1ccccc1 (configuration not stated)	i	i	i	i	i	i	nt	nt	nt	nt	nt	nt
O=C(Cc1cccnc1)N[C@H]1CC[C@@H](CCNS(=O)(=O)c2ccccc2Cl)O[C@@H]1CO	i	nt	nt	nt	nt	nt	nt	nt	nt	nt	nt	nt
NC(=O)c1sc2nc(-c3cccs3)ccc2c1N	59	i	i	i	i	i	i	i	i	i	i	i
CNC[C@@H]1OCCCC[C@@H](C)Oc2ccc(NC(=O)c3ccccc3)cc2C(=O)N([C@@H](C)CO)C[C@H]1C	i	nt	nt	nt	nt	nt	nt	nt	nt	nt	nt	nt
COc1ccccc1C#Cc1cnc2c(c1)C(=O)N([C@H](C)CO)C[C@H](C)[C@@H](CN(C)C(=O)CC1CC1)O2	i	nt	nt	nt	nt	nt	nt	nt	nt	nt	nt	nt
Brc1ccccc1-c1nnc(-c2cccnc2)o1	66	i	i	i	i	i	i	i	i	i	i	i
Cc1cccc(Nc2nc(-c3sc(C)nc3C)cs2)c1	69	i	i	i	i	i	i	i	i	i	i	i
C[C@H]1CN([C@@H](C)CO)C(=O)Cc2cc(NC(=O)Cc3ccccc3)ccc2O[C@H]1CN(C)Cc1ccncc1	i	nt	nt	nt	nt	nt	nt	nt	nt	nt	nt	nt
C#CCOc1ccc(/C=C2/C(=O)N(c3cccc(C(=O)O)c3)N=C2C)cc1OC	i	i	i	i	i	i	nt	nt	nt	nt	nt	nt
O=C(O)c1cccc(Oc2ccc(C(=O)O)c([N+](=O)[O-])c2)c1	i	i	i	i	i	nt	nt	nt	nt	nt	nt	nt
CC(C)C(=O)N1CCN(c2nc3ccc(Cl)cc3s2)CC1	80.4	i	i	i	i	i	i	i	i	i	i	i
COc1ccc(OCc2cc(C(=O)NC(C)Cc3cnccn3)no2)c(Cl)c1 (configuration not stated)	61	i	i	i	i	i	i	i	i	i	i	i
Cc1ccc(Cl)cc1-c1cc(C(=O)Nc2ccc(F)cc2)[nH]n1	63	nt	nt	i	nt	nt	i	i	i	i	i	i
Cc1noc(C)c1NC(=O)Nc1ccc2c(c1)C(=O)N([C@H](C)CO)C[C@H](C)[C@H](CN(C)S(=O)(=O)c1ccc(Cl)cc1)OCCCC[C@H](C)O2	i	nt	nt	nt	nt	nt	nt	nt	nt	nt	nt	nt
O=C(Nc1nc(-c2ccc3c(c2)OCO3)cs1)C1COc2ccccc2O1 (configuration not stated)	i	i	i	i	i	i	nt	nt	nt	nt	nt	nt
Cc1ccc(-c2csc3nc(CN(C)Cc4ccccc4)[nH]c(=O)c23)cc1	i	i	i	i	i	i	nt	nt	nt	nt	nt	nt
Cc1ccc(NCSc2ccc(Cl)cc2)cc1	72	i	i	i	i	i	i	i	i	i	i	i
O=C(COC(=O)c1ccccc1O)Nc1cccc(S(=O)(=O)NC2=NCCCCC2)c1	i	i	i	i	i	i	nt	nt	nt	nt	nt	nt
SMILES	esBAF inh	CDK5 p35 inh	Rtt109 Vps75	SMARCA2 act	dFosB activator	DYRK1A inh	Ring1 derepress	Fgf4 repress	Bmi1 derepress	A549 tox SP	HepG2 cytotox SP	HEK293 cytotox SP
CC(C)CN1C(=O)c2ccc(C(=O)Nc3nccs3)cc2C1=O	62.8	i	i	i	i	i	i	i	i	i	i	i
COC(c1ccccc1)c1nnc(CCC(=O)NC2CCCCC2)o1 (configuration not stated)	nt	i	i	i	i	i	nt	nt	nt	nt	nt	nt
O=C1NCCC/C1=N/Nc1cc(F)ccc1F	60	i	i	i	i	i	i	i	i	i	-55	i
Cc1ccc(NC(=O)N2CCc3ccccc32)cc1C	nt	i	i	i	i	i	nt	nt	nt	nt	nt	nt
O=C(c1cccc(C(=O)N2CCN(Cc3ccccc3)CC2)c1)N1CCN(Cc2ccccc2)CC1	i	i	i	i	i	i	nt	nt	nt	nt	nt	nt
CCCN(C)C[C@H]1OCCCC[C@H](C)Oc2ccc(N(C)C)cc2C(=O)N([C@H](C)CO)C[C@H]1C	i	nt	nt	nt	nt	nt	nt	nt	nt	nt	nt	nt
Cc1ccc(NC(=O)Cc2noc3ccccc23)cc1	80.5	i	i	i	i	i	i	i	i	i	i	i
COc1ccc2cc3cc(C(=O)NCc4ccco4)oc3nc2c1	nt	i	i	i	i	i	nt	nt	nt	nt	nt	nt
COc1ccccc1-c1coc2cc(OC(=O)N3CCOCC3)ccc2c1=O	i	nt	nt	i	nt	nt	nt	nt	nt	nt	nt	nt
COc1cccc(OCc2cc(C(=O)N(C)C3CCCCC3)no2)c1	80	nt	nt	i	nt	nt	i	i	i	i	i	i
COc1ccc(Cl)c(-c2cc(C(=O)Nc3ccc(F)cc3)[nH]n2)c1	69	nt	nt	i	nt	nt	i	i	i	i	i	i
COc1ccc(Cl)c(-c2cc(C(=O)Nc3ccccc3)[nH]n2)c1	97	nt	nt	i	nt	nt	i	?	i	i	i	i
COc1cc(OC)c2c(-c3cccc(/C=C/c4ccc(F)cc4)c3)cc(=O)oc2c1	86	i	i	nt	i	i	i	i	i	i	i	i
CCS(=O)(=O)n1nc(-c2ccc(Cl)cc2)nc1SC	56.9	i	i	i	i	i	i	i	i	i	i	i
CSc1nnc(NC(=O)C23CC4CC(CC(C4)C2)C3)s1	58	i	i	i	i	i	i	?	i	i	i	i
